Among the data in PubChem BioAssay (NCI) are growth values, retold here.

About 83,000 compounds went through this panel and 20% of them were active in at least one assay; those are over-represented in the sample as a whole.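 Plates (96-well) were seeded with cells, treated with compound at one concentration, and incubated for 48 hours before percent growth was determined.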 A number with no mark means an inactive call. Active and inactive are the calls of the source. Rule for the calls: active = growth percent below 10; inactive = the rest.

Some test systems named below: SK-MEL-2 melanoma; EKVX NSCLC; SN12C renal; UO-31 renal; TK-10 renal; ACHN renal; CAKI-1 renal; A498 renal; CCRF-CEM leukemia; MOLT-4 leukemia; SR leukemia; RPMI-8226 leukemia; OVCAR-8 ovarian; OVCAR-5 ovarian; OVCAR-4 ovarian; SK-OV-3 ovarian; IGROV1 ovarian; OVCAR-3 ovarian; HS 578T breast; NCI/ADR-RES ovarian.
Assay in all cases: NCI-60 one-dose screen, 48 h (100 = growth as untreated, 0 = no growth, -100 = all killed)
What all share (conditions): 10 µM unless noted

In the case of `N#CCCn1cnc2c(N)ncnc21`, the growth with SK-MEL-2 melanoma is 106%; with EKVX NSCLC it was 104%; with SN12C renal it was 94.2%; with UO-31 renal, 116%; in the assay on TK-10 renal, 114%; in the assay with ACHN renal, 94%. The growth in the assay with CAKI-1 renal was 97%; in the assay on A498 renal, 112%; in the assay with CCRF-CEM leukemia, 96.7%; in the assay with MOLT-4 leukemia, 92.1%; in the assay on SR leukemia, 98%; with RPMI-8226 leukemia, 101%. Besides, the growth was 96.5% in the assay with OVCAR-8 ovarian; 98.4% in the assay with OVCAR-5 ovarian; 107% in the assay on OVCAR-4 ovarian; 99.6% in the assay with SK-OV-3 ovarian; 125% with IGROV1 ovarian; 109% with OVCAR-3 ovarian. Moreover, the growth in the assay on HS 578T breast is 99.5%; in the assay on NCI/ADR-RES ovarian it was 109%.

Regarding `O=C(CCl)Nc1ccc2c(c1)C(=O)c1ccccc1C2=O`, the growth was 19.1% in the assay with SK-MEL-2 melanoma; 57% in the assay with EKVX NSCLC; -21.3% (active) with SN12C renal; 46.6% in the assay on UO-31 renal; -27.9% (active) with TK-10 renal; -67.8% (active) in the assay on ACHN renal. The growth in the assay on CAKI-1 renal is 0.23% (active); with A498 renal it was 44%; with CCRF-CEM leukemia, -46.2% (active); in the assay with MOLT-4 leukemia it was -29.1% (active); in the assay on SR leukemia it was -10.3% (active); in the assay on RPMI-8226 leukemia it was -59.1% (active). The growth is -27.3% (active) in the assay with OVCAR-8 ovarian; 18.6% with OVCAR-5 ovarian; 36.8% with OVCAR-4 ovarian; 54.5% in the assay with SK-OV-3 ovarian; -15.6% (active) in the assay with IGROV1 ovarian; -87.1% (active) in the assay with OVCAR-3 ovarian. For the same compound, the growth in the assay on HS 578T breast was 51.8%; with NCI/ADR-RES ovarian it was 14.2%.

In the case of `COc1ccc(-c2nc3c(c(-c4ccc(Cl)cc4)nn3-c3ccccc3)c(-c3ccc(O)cc3)c2C#N)cc1`, the growth in the assay with SK-MEL-2 melanoma is 62.4%; in the assay with EKVX NSCLC it was 49.6%; in the assay on SN12C renal, -26.7% (active); in the assay with UO-31 renal, 36.8%; in the assay on TK-10 renal, 93.7%; in the assay with ACHN renal it was 50.7%. The growth was 40.1% in the assay on CAKI-1 renal; 61.4% with A498 renal; 12.6% in the assay with CCRF-CEM leukemia; 14.4% in the assay on MOLT-4 leukemia; -29.9% (active) with SR leukemia; -33% (active) with RPMI-8226 leukemia. Moreover, the growth in the assay on OVCAR-8 ovarian was 61.3%; in the assay on OVCAR-5 ovarian, 78.9%; with OVCAR-4 ovarian it was 47.5%; in the assay on SK-OV-3 ovarian, 84.5%; in the assay on IGROV1 ovarian, 72.4%; in the assay on OVCAR-3 ovarian, 34.1%. The figures for the growth in the assay with HS 578T breast and in the assay on NCI/ADR-RES ovarian were 24.6% and 54.6%, respectively.

Consider `COc1ccc2c(c1)C1=NN(C(=O)CO)[C@H](c3ccc(OC(F)(F)F)cc3)[C@@H]1CC2`, for which the growth in the assay on SK-MEL-2 melanoma was 89.5%; in the assay on EKVX NSCLC, 94.3%; in the assay with SN12C renal, 99.6%; in the assay on UO-31 renal, 53.5%; with TK-10 renal, 162%; in the assay on ACHN renal it was 87.9%. In addition, the growth in the assay on CAKI-1 renal is 116%; in the assay with A498 renal, 94.4%; in the assay on CCRF-CEM leukemia it was 129%; in the assay on MOLT-4 leukemia it was 86.9%; with SR leukemia, 69.2%; with RPMI-8226 leukemia, 42.9%. For the same compound, the growth with OVCAR-8 ovarian was 98%; in the assay with OVCAR-5 ovarian, 108%; in the assay with OVCAR-4 ovarian, 89.5%; with SK-OV-3 ovarian, 96.3%; in the assay with IGROV1 ovarian, 72.3%; in the assay with OVCAR-3 ovarian it was 88.6%. Also, the growth was 85.7% in the assay on HS 578T breast and 85.5% with NCI/ADR-RES ovarian.

For the compound `COc1cccc(N2CCN(c3ncnc4cc[nH]c34)CC2)c1`, the growth in the assay with SK-MEL-2 melanoma was 64.7%; with EKVX NSCLC it was 50.1%; in the assay with SN12C renal, 85.5%; with UO-31 renal, 65%; with TK-10 renal, 52.8%; with ACHN renal it was 59.6%. Moreover, the growth is 71.6% in the assay on CAKI-1 renal; 41.3% with A498 renal; 60.9% in the assay on CCRF-CEM leukemia; 29.6% in the assay on MOLT-4 leukemia; 39.4% in the assay on SR leukemia; 35.4% in the assay with RPMI-8226 leukemia. The growth in the assay on OVCAR-8 ovarian was 40.3%; with OVCAR-5 ovarian it was 104%; with OVCAR-4 ovarian, 69.2%; in the assay with SK-OV-3 ovarian, 86.5%; with IGROV1 ovarian it was 85.4%; with HS 578T breast it was 92.5%.

Take `CC(C)c1ccc2c(c1)CCC1C2CCCC1(C)NCc1ccccc1` (stereo not given): the growth in the assay with SK-MEL-2 melanoma was 26.8%; with EKVX NSCLC, 80.3%; with SN12C renal, 66.9%; in the assay with UO-31 renal, 45.4%; with TK-10 renal, 95%; in the assay on ACHN renal, 90.6%. In addition, the growth in the assay on CAKI-1 renal is 63.1%; with A498 renal it was 91.5%; in the assay with CCRF-CEM leukemia it was 48.3%; in the assay on MOLT-4 leukemia it was 39.9%; with SR leukemia it was 0.88% (active); in the assay with RPMI-8226 leukemia, -35.2% (active). For the same compound, the growth in the assay with OVCAR-8 ovarian is 91.5%; in the assay with OVCAR-5 ovarian, 53.5%; with OVCAR-4 ovarian, 67.7%; in the assay with SK-OV-3 ovarian, 86.4%; in the assay on IGROV1 ovarian it was 84.2%; in the assay on OVCAR-3 ovarian, 80.4%. For the same compound, the growth in the assay on NCI/ADR-RES ovarian is 62.7%.

In the case of `Oc1c(C(Nc2cccc3ccccc23)c2ccccc2)ccc2cccnc12` (stereo not given), the growth in the assay with SK-MEL-2 melanoma was 0.608% (active); in the assay with EKVX NSCLC, 31%; in the assay with SN12C renal it was 38.9%; with UO-31 renal, 20.4%; with TK-10 renal, 46%; in the assay with ACHN renal it was 22.1%. Besides, the growth in the assay with CAKI-1 renal is 12.7%; in the assay with A498 renal it was 36.7%; in the assay with CCRF-CEM leukemia it was 13.2%; with MOLT-4 leukemia, -11.9% (active); with SR leukemia it was 3.7% (active); with RPMI-8226 leukemia, 37.6%. Moreover, the growth was 25% in the assay with OVCAR-8 ovarian; 49.8% in the assay on OVCAR-5 ovarian; 11.4% with OVCAR-4 ovarian; 49.6% in the assay on SK-OV-3 ovarian; 21.5% in the assay with IGROV1 ovarian; 63.5% in the assay with HS 578T breast.

On to `C=C(C)[C@@H]1CC[C@]2(C(=O)NC(COC(=O)C(Cl)Cl)(COC(=O)C(Cl)Cl)COC(=O)C(Cl)Cl)CC[C@]3(C)[C@H](CC[C@@H]4[C@@]5(C)CC[C@H](OC(C)=O)C(C)(C)[C@@H]5CC[C@]43C)[C@@H]12`, for which the growth in the assay on SK-MEL-2 melanoma is 76.5%; in the assay with EKVX NSCLC, 57.7%; with SN12C renal it was 37%; with UO-31 renal, 55.4%; with TK-10 renal, 75.8%; in the assay with ACHN renal, 51.1%. The growth in the assay with CAKI-1 renal was 48.4%; in the assay on A498 renal it was 99.5%; in the assay with CCRF-CEM leukemia, 18.3%; in the assay on MOLT-4 leukemia, 6.2% (active); in the assay with SR leukemia, 20.4%; with RPMI-8226 leukemia, 2.68% (active). For the same compound, the growth with OVCAR-8 ovarian was 73.6%; with OVCAR-5 ovarian, 80.7%; with OVCAR-4 ovarian it was 54.5%; in the assay with SK-OV-3 ovarian, 82.1%; in the assay with IGROV1 ovarian, 84.3%; in the assay with OVCAR-3 ovarian, 57.5%. Further, the growth is 71.5% in the assay on HS 578T breast and 71% in the assay on NCI/ADR-RES ovarian.
